Compounds with a hit are over-represented: about 4.1% of the library has one in this group of screens.
NR3A LBD binder – binders of NR3A ligand-binding domain, primary screen, biophysical, differential scanning fluorimetry, uHTS | Glutamate receptor ionotropic, NMDA 3A (GRIN3A) ligand-binding domain | Tm shift relative to glycine control, % at 25 µM | AID 1259313, 2017 | 2.5% of 340,000 active | NR3A LBD differential scanning fluorimetry, Tm shift; 0% = protein alone, 100% = glycine-bound protein;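 active means melting temperature shift of at least 10% of the positive control shift, at one fixed dose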
FAS-TE inh – FAS thioesterase domain inhibitors, primary screen, biochemical, fluorescence intensity, uHTS | recombinant FAS-TE, OMFH fluorogenic substrate, fluorescence endpoint | inhibition, % at 15 µM | 0.67% of 360,000 active;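 active means compounds whose normalised, plate-corrected inhibition of enzyme fluorescence in the single-dose primary screen is 50% or more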;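 further: 0% = DMSO with enzyme and 100% = substrate without enzyme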
MPTP block – mitochondrial permeability transition pore inhibitors, primary screen, biochemical, isolated mouse mitochondria, absorbance; 1.4% of 360,000 active; Ca2+ swelling absorbance, 30 min; inhibition, % at 10 µM;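 active means inhibition of 50% or more, scaled per plate between neutral and stimulator controls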;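 further: 0% = DMSO wells given calcium and 100% = 1 mM EGTA wells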
p-CIP stab down – p/CIP-EGFP fusion destabilizers, primary screen, fluorescence, F442A cells | 0.01% of 290,000 active | Q05BA5 | 16 h | decrease of EGFP signal, % at 10 µM;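 active means EGFP signal decrease of at least 30% at 10 µM or well 3 SD below plate mean, unless failing retest; inactive means the rest, including hits failing retest or dose response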
Target sequence (Q05BA5 1-1403): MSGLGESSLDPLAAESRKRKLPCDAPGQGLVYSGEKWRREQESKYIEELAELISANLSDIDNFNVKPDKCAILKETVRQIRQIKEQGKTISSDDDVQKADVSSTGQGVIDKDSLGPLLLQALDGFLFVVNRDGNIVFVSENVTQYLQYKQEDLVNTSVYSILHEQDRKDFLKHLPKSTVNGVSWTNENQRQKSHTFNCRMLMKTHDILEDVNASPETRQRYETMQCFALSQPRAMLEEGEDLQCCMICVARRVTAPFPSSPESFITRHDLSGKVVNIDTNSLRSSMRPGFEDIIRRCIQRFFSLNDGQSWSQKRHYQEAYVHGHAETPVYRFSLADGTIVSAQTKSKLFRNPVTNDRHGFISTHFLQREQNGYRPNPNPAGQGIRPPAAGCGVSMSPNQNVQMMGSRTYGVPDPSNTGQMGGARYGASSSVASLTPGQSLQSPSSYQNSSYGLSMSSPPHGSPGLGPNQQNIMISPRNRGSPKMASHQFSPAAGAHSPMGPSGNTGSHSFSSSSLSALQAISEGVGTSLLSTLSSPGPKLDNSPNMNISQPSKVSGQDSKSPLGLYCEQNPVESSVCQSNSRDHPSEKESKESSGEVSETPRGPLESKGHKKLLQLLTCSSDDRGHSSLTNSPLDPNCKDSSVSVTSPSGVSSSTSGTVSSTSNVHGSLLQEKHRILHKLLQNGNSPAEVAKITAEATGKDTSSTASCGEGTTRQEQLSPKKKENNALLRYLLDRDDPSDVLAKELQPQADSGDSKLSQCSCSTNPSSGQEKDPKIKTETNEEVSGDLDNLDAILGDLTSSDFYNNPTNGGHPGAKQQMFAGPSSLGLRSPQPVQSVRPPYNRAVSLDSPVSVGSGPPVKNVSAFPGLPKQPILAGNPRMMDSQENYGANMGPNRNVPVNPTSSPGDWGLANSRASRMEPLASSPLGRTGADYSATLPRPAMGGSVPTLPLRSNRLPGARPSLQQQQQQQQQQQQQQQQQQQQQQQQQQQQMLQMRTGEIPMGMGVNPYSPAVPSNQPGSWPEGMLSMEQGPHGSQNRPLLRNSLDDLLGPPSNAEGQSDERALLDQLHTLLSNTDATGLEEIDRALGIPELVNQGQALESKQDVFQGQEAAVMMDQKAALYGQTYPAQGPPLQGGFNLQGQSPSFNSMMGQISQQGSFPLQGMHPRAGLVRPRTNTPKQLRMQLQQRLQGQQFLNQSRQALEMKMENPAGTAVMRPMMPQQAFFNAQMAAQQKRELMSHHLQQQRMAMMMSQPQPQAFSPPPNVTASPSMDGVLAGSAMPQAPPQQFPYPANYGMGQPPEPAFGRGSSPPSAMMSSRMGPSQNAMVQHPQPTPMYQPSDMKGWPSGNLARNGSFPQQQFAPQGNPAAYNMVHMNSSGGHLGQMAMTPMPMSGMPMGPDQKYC
beta cell repl – inducers of MIN6 beta-cell proliferation, primary screen, ATP luminescence, uHTS; 0.29% of 330,000 active; proliferation, % at 10 µM; AID 2380, 2010; MIN6 cells proliferation, ATPlite luminescence, 48 h; cells starved in 0.2% serum; 100% = growth in 10% serum;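 active means compounds whose signal lies at least 3.5 SD above the mean of all wells on their plate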;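 further: 0% = DMSO-treated cells in low-serum medium and 100% = 10% serum control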
Active calls of the source: *; / = not tested or not shown.

SMILES | NR3A LBD binder | FAS-TE inh | MPTP block | p-CIP stab down | beta cell repl
Cc1ccccc1C(=O)N(C)[C@H]1C[C@H]2c3[nH]c4ccccc4c3CCN2C[C@H]1[C@H](C)O | / | -13 | 1 | / | /
O=[N+]([O-])c1ccccc1NCc1c(O)ccc2ccccc12 | 13* | 27 | 0 | 5 | -1
COc1ccc(CN2C(=O)CSCC2(C)C(=O)Nc2c(C)cccc2C)cc1 (stereo unspecified) | / | / | 1 | / | /
CCOc1ccccc1C(=O)Nc1ccccc1C(N)=O | -2 | -7 | -3 | -3 | 0
N=c1c(S(=O)(=O)c2ccccc2)cc2c(=O)n3ccccc3nc2n1C1CCCC1 | -24 | 21 | 0 | -3 | -4
CCCn1c(Oc2ccccc2)nc2c1c(=O)n(C)c(=O)n2C | -1 | -2 | 1 | -4 | -1
COc1ccc(/C=C2\SC(=S)N(CCCC(=O)NNC(=O)c3ccccc3O)C2=O)cc1 | 6 | 4 | 4 | 4 | -5
O=C(NCCS(=O)(=O)N1CCN(c2ccccc2F)CC1)c1ccc2c(c1)OCO2 | 31* | -3 | 1 | / | 3
CCCCC(=O)N(C)c1c(CC)nc2c(OCc3ccccc3C)cccn12 | / | -2 | -1 | / | /
Cc1ccc(NC(=O)CN(C)S(=O)(=O)c2cccc3cccnc23)cc1F | 14* | 3 | 2 | -30 | 0
O=c1c(Br)ccc(Br)cc1Br | -2 | 2 | -2 | / | /
O=c1c2ccccc2oc2ccc(-c3ccc4cc[nH]c4c3)cc12 | 26* | 15 | 0 | / | -1
Nc1nc(SCC(=O)Nc2ccc(C(F)(F)F)cc2)[nH]c(=O)c1NC(=O)c1ccc(F)c(F)c1 | 28* | 1 | 2 | 0 | 3
NS(=O)(=O)c1ccc(CNC(=S)Nc2ccc(F)c(Cl)c2)cc1 | -1 | 1 | 1 | -13 | 0
COc1cccc(Nc2ccc(Nc3cccc(OC)c3)nn2)c1 | 33* | 13 | -2 | 5 | 0
Cc1cccc(C)c1NC(=O)c1csc([C@H]2C[C@H](O)[C@@H](CO)O2)n1 | / | -6 | -1 | / | /
CCOc1ccc(C(=O)NC(=S)Nc2ccc(NC(=O)CC)cc2)cc1[N+](=O)[O-] | 8 | -6 | 1 | 6 | 0
CCOC(=O)C1CCN(C(=O)COC(=O)CN(C)S(=O)(=O)c2ccc(NC(C)=O)cc2)CC1 | 10* | -4 | 0 | -6 | 2
C[C@H](c1ccccc1)N1C[C@@H](COCc2ccccc2)Oc2cc(N3CC[C@@H](N(C)C)C3)ccc2S1(=O)=O | / | 12 | 3 | / | /
CCCn1c(CCNc2nc(-c3ccc(Cl)c([N+](=O)[O-])c3)cs2)nc2cc(Cl)c(Cl)cc21 | 13* | 21 | 1 | -3 | -5
CCCOc1cccc(-c2nn(-c3ccccc3)cc2/C=C(\C#N)C(=O)NCCCn2ccnc2)c1 | 11* | -18 | 0 | -14 | 0
CCNS(=O)(=O)c1ccc(NC(=O)Nc2ccc3c(c2)OCO3)cc1 | 25* | 0 | 0 | 14 | 1
O=C(O)c1cc(NN=Nc2cccc(S(=O)(=O)O)c2)cc([N+](=O)[O-])c1 | 10* | -4 | -2 | -9 | 0
CCc1ccc2oc(C(=O)NCCc3ccc(S(N)(=O)=O)cc3)cc(=O)c2c1 | 15* | -5 | -2 | -4 | -6
CC(O)CNc1nc2sc3c(c2c(=O)n1CCc1ccccc1)CCCCC3 (stereo unspecified) | -3 | 47 | 27 | 1 | -6
SMILES | NR3A LBD binder | FAS-TE inh | MPTP block | p-CIP stab down | beta cell repl
CN1/C(=C/C(=O)c2ccc(Cl)cc2)Sc2cc3c(cc21)OCO3 | 16* | -13 | 6 | -6 | -4
COc1ccc(Cl)cc1C(=O)Nc1ccc(NC(=O)c2ccco2)cc1 | 17* | -5 | 1 | -6 | 2
CCOC(=O)c1c(NC(=O)C2CC2)sc(C)c1CC | 11* | 14 | 5 | 2 | 2
COC(=O)[C@]12CCCCC=C1N(Cc1ccccc1)C(=O)[C@H](CC(=O)NCc1cccs1)C2 | / | 2 | 0 | / | /
CC(C)Nc1nc(-c2ccncc2)nc(-c2ccc(Cl)cc2)c1C#N | 10* | 5 | 0 | -5 | 5
CCOC(=O)c1cccc(P(C)(C)=O)c1 | 22* | -6 | 0 | -12 | 0
O=C(O)c1ccccc1C(=O)Nc1n[nH]c(=S)s1 | 14* | -7 | 1 | -19 | 1
C/C(=N\NC(=O)CCc1c[nH]c2ccccc12)c1ccc([N+](=O)[O-])cc1 | 22* | 10 | 1 | -5 | -2
O=C(CCc1ccccc1)Nc1ccnn1C1CCN(C/C=C/c2ccccc2)CC1 | 1 | 0 | 0 | 0 | -1
CN(CC(=O)Nc1ccc(N2CCOCC2)cc1)C(=O)c1ccc(O)c(Cl)c1 | 2 | -2 | 0 | 14 | -2
Cc1cccc([C@@H]2[C@@H]3C(=O)N(Cc4ccccc4)C(=O)[C@@H]3[C@]3(C)C(=O)N(c4cccc(Cl)c4)C(=O)N23)c1 | -15 | 23 | 0 | -12 | 5
O=S(=O)(c1ccc2nc(-c3ccccc3)[nH]c2c1)N1CCN(c2ccc(Cl)cc2)CC1 | 13* | 5 | 39 | -1 | -3
O=C(c1[nH]c(C(F)(F)F)nc1-c1ccccc1)N1CCN(Cc2c(F)cccc2Cl)CC1 | / | -7 | -1 | / | /
Cc1cccc(NC(=O)c2nc[nH]c2C(=O)NCCCNC(=O)c2[nH]cnc2C(=O)Nc2cccc(C)c2)c1 | 12* | 1 | 0 | / | -6
CCN(CC)CCNC(=O)c1ccc2c(c1NCCO)C(=O)c1ccccc1C2=O | 1 | 20 | 9 | 36* | -4
CC(C)(C)n1cnc2cc(NS(=O)(=O)c3ccccc3)ccc21 | 15* | -5 | 0 | -1 | -3
O=C(Nc1ccc2c(c1)OCO2)c1cc(C2CCCCN2C(=O)c2ccc(Cl)cc2)on1 (stereo unspecified) | / | 10 | 0 | / | /
CCOC(=O)[C@]12CCC=C1N(Cc1ccco1)C(=O)[C@H](CC(=O)NCc1ccc(C)o1)C2 | / | -12 | 0 | / | /
CCCNC(=O)C1(C)CCN(C(=O)Cc2ccc3ccccc3c2)C1 (stereo unspecified) | / | 0 | 0 | / | /
C/C(=N\OC(=O)c1ccc(F)cc1)c1sc(-c2ccccc2)nc1C | 11* | 0 | -2 | -11 | -3
CC(=O)c1ccc(OCCCOc2cccc3cccnc23)cc1 | -2 | -2 | 0 | 9 | 0
COc1ccc(C2CC=C(C(C)=O)CN2S(=O)(=O)c2ccc(Cl)cc2)cc1 (stereo unspecified) | / | 7 | 1 | / | /
COc1ccc(NC(=O)Nc2ccc3c(c2)C(=O)N([C@H](C)CO)C[C@@H](C)[C@@H](CN(C)C(=O)C2CCCCC2)OCCCC[C@H](C)O3)cc1 | / | 2 | -1 | / | /
O=C(c1ccc(S(=O)(=O)Cc2cc(F)ccc2F)c([N+](=O)[O-])c1)N1CCOCC1 | / | -7 | 0 | / | /
O=C(Nc1ccc(F)cc1)Nc1ccc(Cl)cn1 | -16 | -5 | 6 | 5 | -2
CC12COC3(C(=O)Nc4ccc([N+](=O)[O-])cc4)CC1CCC32C (stereo unspecified) | 17* | 22 | 3 | -2 | 0

High-throughput results: PubChem BioAssay, Sanford-Burnham Center for Chemical Genomics
